Laboratory results published in the supplement of paper PMC10849652.
Targets with a hit are over-represented here; the source holds about 7,900 in all. About 0.6% of all pairs of compound and target were hits. Unmarked numbers belong to inactive results.

Key:
Assay in all cases: log2 fold change, soluble protein after heating vs DMSO (PISA); higher = thermal stabilisation; K562 cells, 10 uM, 30 min; active = over 0.2 and 3.5 SD of the protein, either way, in both replicates (recomputed)
[1] = compound: COC1=CC=C(C=C1)CN2C=CC3=C2C=C(C=C3)C(=O)NO
How it was run: (§1)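 K562 cells at 2×10^6 cells/mL were treated with 10 μM compound for 30 min. Aliquots were heated for 3 min across 48°C-58°C, pooled, and extracted in PBS with 0.5% NP-40 at 4°C; soluble protein was the supernatant after 21,000xg for 90 min. Soluble protein was quantified by TMTpro 16plex LC-MS/MS with channel sums equalised, and reported as log2 fold change in thermal stability against DMSO controls, with values from duplicates.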

filanesib = compound: CON(C)C(=O)N1N=C(c2cc(F)ccc2F)S[C@@]1(CCCN)c1ccccc1 [filanesib]
How it was run: as §1

zotarolimus = compound: CO[C@H]1C[C@@H]2CC[C@@H](C)[C@@](O)(O2)C(=O)C(=O)N2CCCC[C@H]2C(=O)O[C@H]([C@H](C)C[C@@H]2CC[C@H](n3cnnn3)[C@H](OC)C2)CC(=O)[C@H](C)/C=C(\C)[C@@H](O)[C@@H](OC)C(=O)[C@H](C)C[C@H](C)/C=C/C=C/C=C/1C [zotarolimus]
How it was run: as §1

idasanutlin = compound: COc1cc(C(=O)O)ccc1NC(=O)[C@@H]1N[C@@H](CC(C)(C)C)[C@](C#N)(c2ccc(Cl)cc2F)[C@H]1c1cccc(Cl)c1F [idasanutlin]
How it was run: as §1

alisertib = compound: COc1cc(Nc2ncc3c(n2)-c2ccc(Cl)cc2C(c2c(F)cccc2OC)=NC3)ccc1C(=O)O [alisertib]
How it was run: as §1

[2] = compound: COc1cc2nc(-c3cc(F)ccc3O)nc(N[C@@H]3CNC[C@H]3C(C)(C)O)c2cc1OC
How it was run: as §1

gefitinib = compound: COc1cc2ncnc(Nc3ccc(F)c(Cl)c3)c2cc1OCCCN1CCOCC1 [gefitinib]
How it was run: as §1

[3] = compound: COc1cccc2cc(-c3nc([C@H]4CC[C@H](C(=O)O)CC4)n4ncnc(N)c34)[nH]c12
How it was run: as §1

lapatinib = compound: CS(=O)(=O)CCNCc1ccc(-c2ccc3ncnc(Nc4ccc(OCc5cccc(F)c5)c(Cl)c4)c3c2)o1 [lapatinib]
How it was run: as §1

pictilisib = compound: CS(=O)(=O)N1CCN(Cc2cc3nc(-c4cccc5[nH]ncc45)nc(N4CCOCC4)c3s2)CC1 [pictilisib]
How it was run: as §1

[4] = compound: CS(=O)(=O)c1ccc(-c2cnc(N)c(C(=O)Nc3ccccc3)n2)cc1
How it was run: as §1

crizotinib = compound: C[C@@H](Oc1cc(-c2cnn(C3CCNCC3)c2)cnc1N)c1c(Cl)ccc(F)c1Cl [crizotinib]
How it was run: as §1

[5] = compound: C[C@@H]1COCCN1C2=NC(=NC(=C2)C3(CC3)S(=O)(=O)C)C4=C5C=CNC5=CC=C4
How it was run: as §1

[6] = compound: C[C@H](C1=CC=C(C=C1)C(=O)NC2=C3C=CNC3=NC=C2)N
How it was run: as §1

duvelisib = compound: C[C@H](Nc1ncnc2nc[nH]c12)c1cc2cccc(Cl)c2c(=O)n1-c1ccccc1 [duvelisib]
How it was run: as §1

gandotinib = compound: Cc1cc(Nc2cc(CN3CCOCC3)c3nc(C)c(Cc4ccc(Cl)cc4F)n3n2)n[nH]1 [gandotinib]
How it was run: as §1

tozasertib = compound: Cc1cc(Nc2cc(N3CCN(C)CC3)nc(Sc3ccc(NC(=O)C4CC4)cc3)n2)n[nH]1 [tozasertib]
How it was run: as §1

[7] = compound: Cc1cc(SCc2sc(-c3ccc(C(F)(F)F)cc3)nc2C)ccc1OCC(=O)O
How it was run: as §1

doramapimod = compound: Cc1ccc(-n2nc(C(C)(C)C)cc2NC(=O)Nc2ccc(OCCN3CCOCC3)c3ccccc23)cc1 [doramapimod]
How it was run: as §1

ispinesib = compound: Cc1ccc(C(=O)N(CCCN)[C@@H](c2nc3cc(Cl)ccc3c(=O)n2Cc2ccccc2)C(C)C)cc1 [ispinesib]
How it was run: as §1

Chain of UniProt P11142 (P11142 whole entry, looked up): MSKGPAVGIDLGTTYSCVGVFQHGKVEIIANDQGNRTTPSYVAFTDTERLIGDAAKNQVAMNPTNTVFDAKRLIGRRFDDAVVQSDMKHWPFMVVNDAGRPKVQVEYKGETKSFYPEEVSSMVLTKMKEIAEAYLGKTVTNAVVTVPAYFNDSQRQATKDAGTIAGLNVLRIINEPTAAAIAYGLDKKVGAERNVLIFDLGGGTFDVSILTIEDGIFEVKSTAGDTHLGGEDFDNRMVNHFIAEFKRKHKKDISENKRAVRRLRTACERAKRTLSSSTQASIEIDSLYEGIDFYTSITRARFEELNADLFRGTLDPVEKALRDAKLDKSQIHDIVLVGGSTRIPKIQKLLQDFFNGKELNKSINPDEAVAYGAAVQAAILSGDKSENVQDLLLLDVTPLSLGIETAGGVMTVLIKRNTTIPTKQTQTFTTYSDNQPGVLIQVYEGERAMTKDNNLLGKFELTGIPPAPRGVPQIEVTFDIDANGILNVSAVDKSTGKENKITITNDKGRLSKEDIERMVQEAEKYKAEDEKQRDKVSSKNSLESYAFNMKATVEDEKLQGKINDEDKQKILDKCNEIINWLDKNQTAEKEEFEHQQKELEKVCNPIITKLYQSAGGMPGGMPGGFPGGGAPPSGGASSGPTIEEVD
Chain of UniProt Q06546 (Q06546 whole entry, looked up): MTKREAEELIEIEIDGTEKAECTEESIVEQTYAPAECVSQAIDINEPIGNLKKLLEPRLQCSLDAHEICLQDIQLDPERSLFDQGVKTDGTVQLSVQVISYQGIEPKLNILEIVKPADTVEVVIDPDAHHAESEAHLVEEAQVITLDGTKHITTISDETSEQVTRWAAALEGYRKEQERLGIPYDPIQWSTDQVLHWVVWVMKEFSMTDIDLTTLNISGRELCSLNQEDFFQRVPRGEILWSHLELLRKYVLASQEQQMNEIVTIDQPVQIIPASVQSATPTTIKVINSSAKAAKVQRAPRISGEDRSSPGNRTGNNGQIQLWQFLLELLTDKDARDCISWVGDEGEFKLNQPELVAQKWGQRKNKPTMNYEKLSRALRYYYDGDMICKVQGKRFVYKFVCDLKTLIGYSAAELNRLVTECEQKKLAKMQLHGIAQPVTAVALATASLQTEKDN
Chain of UniProt Q8N4A0 (Q8N4A0 whole entry, looked up): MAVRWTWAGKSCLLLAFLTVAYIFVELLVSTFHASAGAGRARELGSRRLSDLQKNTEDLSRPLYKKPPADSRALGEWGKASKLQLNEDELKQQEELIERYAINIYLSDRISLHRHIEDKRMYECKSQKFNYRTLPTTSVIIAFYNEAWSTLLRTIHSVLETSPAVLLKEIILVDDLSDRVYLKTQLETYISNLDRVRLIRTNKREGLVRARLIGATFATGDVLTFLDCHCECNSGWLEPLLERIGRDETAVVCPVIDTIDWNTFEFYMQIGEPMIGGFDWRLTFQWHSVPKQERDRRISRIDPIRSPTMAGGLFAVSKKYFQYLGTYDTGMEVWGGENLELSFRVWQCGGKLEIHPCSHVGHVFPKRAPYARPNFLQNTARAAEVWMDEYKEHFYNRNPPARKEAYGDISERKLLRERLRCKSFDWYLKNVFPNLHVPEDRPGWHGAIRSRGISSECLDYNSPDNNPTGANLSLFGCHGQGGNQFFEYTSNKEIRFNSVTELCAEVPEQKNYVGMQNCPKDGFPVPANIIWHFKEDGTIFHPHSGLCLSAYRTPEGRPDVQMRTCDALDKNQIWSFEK
Chain of UniProt Q8WXD5 (Q8WXD5 whole entry, looked up): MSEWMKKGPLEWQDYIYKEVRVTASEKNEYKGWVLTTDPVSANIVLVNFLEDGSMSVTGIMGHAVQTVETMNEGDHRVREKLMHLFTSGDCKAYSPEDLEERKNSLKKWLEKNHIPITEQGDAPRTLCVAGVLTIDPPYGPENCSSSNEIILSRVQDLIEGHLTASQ
Chain of UniProt Q9Y6M1 (Q9Y6M1 whole entry, looked up): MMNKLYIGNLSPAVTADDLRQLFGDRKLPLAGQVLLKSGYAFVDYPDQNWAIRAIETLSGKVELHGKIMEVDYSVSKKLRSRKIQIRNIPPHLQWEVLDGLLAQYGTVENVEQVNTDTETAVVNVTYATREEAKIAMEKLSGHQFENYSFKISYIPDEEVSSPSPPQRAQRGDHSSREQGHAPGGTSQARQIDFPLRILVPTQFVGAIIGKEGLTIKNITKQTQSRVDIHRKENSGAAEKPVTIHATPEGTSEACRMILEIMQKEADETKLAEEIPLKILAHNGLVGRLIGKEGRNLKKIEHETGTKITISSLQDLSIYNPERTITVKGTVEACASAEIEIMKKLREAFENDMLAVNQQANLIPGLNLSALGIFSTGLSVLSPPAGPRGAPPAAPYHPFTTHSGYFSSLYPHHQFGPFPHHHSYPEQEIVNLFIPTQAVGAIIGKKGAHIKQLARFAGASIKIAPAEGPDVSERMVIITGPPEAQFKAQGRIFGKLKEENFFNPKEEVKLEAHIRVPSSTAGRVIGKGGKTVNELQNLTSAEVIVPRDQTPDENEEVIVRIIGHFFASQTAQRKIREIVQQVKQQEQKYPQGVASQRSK
Chain of UniProt Q9UKN8 (Q9UKN8 whole entry, looked up): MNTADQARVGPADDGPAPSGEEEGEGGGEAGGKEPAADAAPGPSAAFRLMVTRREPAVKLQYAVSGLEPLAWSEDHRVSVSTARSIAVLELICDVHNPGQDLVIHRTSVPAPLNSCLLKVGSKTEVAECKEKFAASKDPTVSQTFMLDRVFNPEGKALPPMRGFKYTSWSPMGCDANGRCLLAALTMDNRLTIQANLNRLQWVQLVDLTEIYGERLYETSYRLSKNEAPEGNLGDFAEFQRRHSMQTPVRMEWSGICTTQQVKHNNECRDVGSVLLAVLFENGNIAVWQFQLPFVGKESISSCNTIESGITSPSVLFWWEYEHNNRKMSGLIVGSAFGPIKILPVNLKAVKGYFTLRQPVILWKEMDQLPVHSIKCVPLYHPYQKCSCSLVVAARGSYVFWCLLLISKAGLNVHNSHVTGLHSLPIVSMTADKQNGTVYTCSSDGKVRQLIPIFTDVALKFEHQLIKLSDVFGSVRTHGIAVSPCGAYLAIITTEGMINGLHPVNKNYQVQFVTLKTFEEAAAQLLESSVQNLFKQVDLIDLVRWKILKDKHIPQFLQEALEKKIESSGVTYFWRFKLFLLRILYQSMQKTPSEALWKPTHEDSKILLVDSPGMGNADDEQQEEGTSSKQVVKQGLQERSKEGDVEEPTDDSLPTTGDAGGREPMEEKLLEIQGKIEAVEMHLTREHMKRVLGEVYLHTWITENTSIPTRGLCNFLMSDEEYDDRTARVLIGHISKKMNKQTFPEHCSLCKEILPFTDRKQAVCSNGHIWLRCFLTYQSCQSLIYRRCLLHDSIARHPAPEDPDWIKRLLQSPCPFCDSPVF
Chain of UniProt P49448 (P49448 whole entry, looked up): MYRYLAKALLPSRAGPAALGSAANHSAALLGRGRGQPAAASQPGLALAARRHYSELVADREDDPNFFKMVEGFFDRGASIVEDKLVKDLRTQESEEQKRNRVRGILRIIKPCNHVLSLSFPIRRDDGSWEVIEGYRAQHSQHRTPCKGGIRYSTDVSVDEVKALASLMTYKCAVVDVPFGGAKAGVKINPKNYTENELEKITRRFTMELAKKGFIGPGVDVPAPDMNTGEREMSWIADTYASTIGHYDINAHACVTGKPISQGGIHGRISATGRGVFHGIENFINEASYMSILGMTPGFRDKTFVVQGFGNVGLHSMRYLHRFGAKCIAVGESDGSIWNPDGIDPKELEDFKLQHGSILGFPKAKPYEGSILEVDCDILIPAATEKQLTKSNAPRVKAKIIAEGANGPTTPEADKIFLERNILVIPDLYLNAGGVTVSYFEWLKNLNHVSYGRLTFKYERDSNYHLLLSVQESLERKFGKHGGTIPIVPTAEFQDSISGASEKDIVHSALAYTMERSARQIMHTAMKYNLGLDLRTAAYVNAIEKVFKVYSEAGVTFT
Chain of UniProt P48507 (P48507 whole entry, looked up): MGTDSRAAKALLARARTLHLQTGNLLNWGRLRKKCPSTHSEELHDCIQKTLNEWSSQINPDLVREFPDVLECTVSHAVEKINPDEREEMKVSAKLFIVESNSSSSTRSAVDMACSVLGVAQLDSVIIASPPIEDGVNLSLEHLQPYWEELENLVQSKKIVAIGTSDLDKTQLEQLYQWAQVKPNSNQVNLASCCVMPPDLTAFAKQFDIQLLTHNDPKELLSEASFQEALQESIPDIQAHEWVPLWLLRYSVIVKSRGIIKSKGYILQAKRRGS
Chain of UniProt O14929 (O14929 whole entry, looked up): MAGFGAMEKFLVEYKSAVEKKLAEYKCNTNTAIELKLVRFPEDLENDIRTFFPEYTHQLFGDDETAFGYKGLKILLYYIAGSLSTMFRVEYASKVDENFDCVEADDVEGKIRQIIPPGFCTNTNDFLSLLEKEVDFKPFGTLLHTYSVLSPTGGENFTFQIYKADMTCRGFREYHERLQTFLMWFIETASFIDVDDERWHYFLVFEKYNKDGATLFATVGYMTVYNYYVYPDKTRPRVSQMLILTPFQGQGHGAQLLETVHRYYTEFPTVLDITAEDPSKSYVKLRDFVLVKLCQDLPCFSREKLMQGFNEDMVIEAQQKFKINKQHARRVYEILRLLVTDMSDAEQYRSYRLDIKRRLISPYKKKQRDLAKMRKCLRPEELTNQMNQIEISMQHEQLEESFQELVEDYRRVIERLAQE
Chain of UniProt P29084 (P29084 whole entry, looked up): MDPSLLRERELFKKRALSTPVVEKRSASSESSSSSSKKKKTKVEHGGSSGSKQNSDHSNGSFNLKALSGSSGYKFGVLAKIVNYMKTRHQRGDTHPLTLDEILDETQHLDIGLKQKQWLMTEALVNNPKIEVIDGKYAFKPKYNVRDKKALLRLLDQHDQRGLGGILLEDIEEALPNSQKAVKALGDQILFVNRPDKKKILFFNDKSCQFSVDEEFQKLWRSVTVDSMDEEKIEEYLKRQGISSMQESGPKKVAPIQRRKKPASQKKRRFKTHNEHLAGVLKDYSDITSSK

Target | log2 fold change [1] | log2 fold change (filanesib) | log2 fold change (zotarolimus) | log2 fold change (idasanutlin) | log2 fold change (alisertib) | log2 fold change [2] | log2 fold change (gefitinib) | log2 fold change [3] | log2 fold change (lapatinib) | log2 fold change (pictilisib) | log2 fold change [4] | log2 fold change (crizotinib) | log2 fold change [5] | log2 fold change [6] | log2 fold change (duvelisib) | log2 fold change (gandotinib) | log2 fold change (tozasertib) | log2 fold change [7] | log2 fold change (doramapimod) | log2 fold change (ispinesib)
GEMIN6 (UniProt Q8WXD5) | 0.001 | 0.005 | 0.154 | 0.071 | -0.019 | 0.006 | -0.003 | 0.096 | -0.077 | 0.064 | -0.076 | -0.055 | 0.097 | 0.091 | 0.088 | 0.034 | -0.028 | 0.034 | -0.016 | -0.017
IGF2BP2 (UniProt Q9Y6M1) | -0.111 | 0.301 | 0.104 | 0.136 | -0.103 | -0.105 | 0.007 | -0.113 | 0.046 | -0.043 | 0.009 | -0.062 | -0.186 | 0.531 (active) | -0.161 | 0.139 | 0.012 | 0.158 | 0.288 | -0.182
GCLM (UniProt P48507) | 0.066 | -0.004 | 0.071 | -0.124 | -0.003 | 0.026 | 0.06 | -0.057 | 0.011 | 0.046 | 0.058 | -0.003 | 0.042 | -0.019 | -0.007 | -0.15 | 0.108 | 0.06 | -0.072 | 0.076
HIP1R (UniProt O75146) | -0.011 | -0.039 | -0.034 | -0.046 | 0.114 | 0.027 | -0.025 | 0 | -0.041 | -0.011 | 0.016 | -0.1 | 0.058 | 0.026 | -0.045 | -0.069 | -0.008 | 0.029 | 0.007 | -0.097
GALNT1 (UniProt Q10472) | 0.224 | 0.058 | 0.005 | -0.033 | 0.047 | 0.044 | 0.066 | 0.034 | 0 | 0.023 | 0.014 | -0.012 | 0.019 | -0.013 | 0.046 | 0.012 | -0.043 | 0.004 | 0.026 | 0.048
GALNT4 (UniProt Q8N4A0) | -0.029 | 0.066 | -0.017 | -0.099 | -0.015 | 0.011 | 0.025 | 0.025 | -0.028 | 0.172 | 0.047 | -0.068 | 0.156 | 0.017 | 0.09 | -0.153 | -0.028 | 0.036 | 0.013 | 0.04
GABPA (UniProt Q06546) | 0.01 | -0.111 | 0.063 | -0.025 | -0.002 | -0.134 | 0.032 | 0.029 | 0.048 | 0.02 | 0.059 | -0.028 | 0.126 | 0.012 | 0.089 | -0.029 | 0.025 | 0.068 | -0.018 | -0.099
HSPA8 (UniProt P11142) | -0.008 | -0.035 | 0.005 | 0.018 | -0.036 | -0.004 | 0.018 | -0.012 | -0.018 | -0.039 | 0.003 | 0.039 | -0.048 | -0.009 | -0.026 | 0.014 | 0.01 | -0.003 | -0.008 | 0.028
GTF3C4 (UniProt Q9UKN8) | -0.038 | 0.034 | 0.019 | -0.003 | -0.032 | 0.007 | 0.058 | -0.011 | 0.029 | 0.028 | -0.011 | 0.078 | 0.04 | -0.015 | 0.035 | -0.05 | 0.059 | -0.063 | -0.019 | 0.06
GLUD2 (UniProt P49448) | -0.041 | -0.032 | 0.123 | -0.07 | -0.06 | -0.003 | 0.061 | 0.023 | 0.191 | 0.216 | 0.102 | 0.003 | 0.011 | -0.062 | 0.191 | 0.064 | -0.095 | 0.016 | 0.041 | 0
HAT1 (UniProt O14929) | 0.14 | -0.049 | 0.075 | 0.055 | 0.019 | 0.066 | 0.008 | -0.014 | -0.002 | -0.076 | -0.011 | 0.013 | 0.007 | -0.225 | -0.031 | 0.019 | 0.024 | 0.033 | -0.04 | 0.135
GTF2E2 (UniProt P29084) | -0.014 | 0.034 | 0.027 | -0.03 | -0.027 | 0 | 0.009 | -0.056 | 0.022 | 0.031 | 0.037 | 0.012 | -0.029 | -0.002 | 0.051 | -0.03 | 0.02 | 0.071 | -0.025 | -0.01
